Inconclusive results are not listed. A call without a number means that no potency is given here. The source made the active and inactive calls. Calls follow the shape of the dose curve; as a rule, active = well fitted inhibition curve with a large enough effect; inconclusive = small, poorly fitted or top-dose-only effect; inactive = flat fitted curve, though single readings scatter.
What follows are compounds tested against Calcium and integrin-binding protein 1 (Homo sapiens) (UniProt Q99828) (assay: Primary qHTS for Identification of Calcium Integrin Binding Protein 1 (CIB1) Competitor (AID 1508620;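 also: GST tagged CIB1 binding a fluorescein labelled alphaIIb integrin peptide tracer; top concentration of the series differs between compounds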)). Details: CIB1-GST / FITC-alphaIIb peptide fluorescence polarization; series mostly up to 114 µM.
Calcium and integrin-binding protein 1 (Homo sapiens), sequence (Q99828 whole entry, looked up): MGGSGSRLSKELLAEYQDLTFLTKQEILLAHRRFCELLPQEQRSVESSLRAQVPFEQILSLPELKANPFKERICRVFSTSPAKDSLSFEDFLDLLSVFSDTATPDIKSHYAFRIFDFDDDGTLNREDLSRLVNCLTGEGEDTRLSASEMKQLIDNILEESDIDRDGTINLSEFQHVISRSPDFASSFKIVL
Summary of the method: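 CIB1-GST (1 uM final) and compound incubated 15 min at room temperature before adding FITC-alphaIIb peptide tracer (100 nM final). Competition for binding read by fluorescence polarization (ex 480, em 540) after another 15 min at room temperature.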
For `CCOc1ccc(NC(=O)NCC2CCCN2c2ccc(OC)cc2)cc1` (configuration not stated), the Potency was “inactive”. With `COc1ccc(-c2nnc3n2N=C(c2c(OC)cccc2OC)CS3)c(OC)c1` the Potency was “inactive”. `Cc1csc(CNc2ncnc3ccc(-c4ccccc4Cl)cc23)c1` was tested, and the Potency was “inactive”. With `O=S1(=O)N=C(Oc2cccc(C(F)(F)F)c2)c2ccccc21` the Potency was “inactive”. `O=C(Cc1nnc(CNC(=O)c2ccccc2)o1)Nc1cc(C(F)(F)F)ccc1Cl` was tested, and the Potency was “inactive”. `NC(=O)C1CCN(c2nc(-c3ccccc3Br)cs2)CC1` was tested, and the Potency was “inactive”. With `Cc1csc(CNc2ncnc3ccc(-c4ccc(C(=O)O)o4)cc23)n1` the Potency was “inactive”. For `COc1cc(O)c(C(CC(=O)N2CCCC(COc3ccc(F)cc3)C2)c2ccc3c(c2)OCO3)c(OC)c1` (configuration not stated), the Potency was “inactive”. With `FC(F)(F)c1ccc(-c2nc(-c3nnc4n3CCCCC4)c(C(F)(F)F)o2)cc1` the Potency was “inactive”. For `O=C(NC1CCCc2c1cnn2-c1ccc(F)cc1F)c1ccccc1` (configuration not stated), the Potency was “inactive”. With `CCOC(=O)c1ccc(-n2c(C)cc(-c3nnc4n3CCCCC4)c2C)cc1` the Potency was “inactive”. `Cc1cccc(CNc2ncnc3ccc(-c4ccc5c(ccn5C)c4)cc23)c1` was tested, and the Potency was “inactive”. With `COc1ccc(Cn2ncc3c4sc(C)cc4n(C)c3c2=O)cc1` the Potency was “inactive”. In the case of `Cc1cc(NC(=O)Nc2nnc(-c3ccncc3)s2)ccc1F`, the Potency is reported as “inactive”. For `O=C1Nc2ccccc2/C1=C\c1ccc(O)c(F)c1`, the Potency was “inactive”. `Cc1ccc(OCCn2c(CCNC(=O)C3CC3)nc3ccccc32)cc1` was tested, and the Potency was “inactive”. `CCc1ccc(NC(=O)c2cnn3c(C)cc(-c4ccccc4)nc23)cc1` was tested, and the Potency was “inactive”. In the case of `CCOc1cccc(-c2cc(-c3n[nH]c(=S)n3CC)c3ccccc3n2)c1`, the Potency is reported as “inactive”. For `O=S1(=O)N=C(Oc2ccccc2F)c2ccccc21`, the Potency was “inactive”. In the case of `c1ccc(CN(Cc2ccccc2)Cc2nnc(-c3cc4ccccc4[nH]3)s2)cc1`, the Potency is reported as “inactive”. In the case of `O=C(Nc1cc(Cc2ccccc2)ccn1)c1ccc(-c2cccc([N+](=O)[O-])c2)o1`, the Potency is reported as “inactive”. `N#Cc1c(-c2ccccc2C(F)(F)F)nc2ccccc2c1NCc1ccc(-c2ccnc(C(F)(F)F)c2)cc1` was tested, and the Potency was “inactive”.
